S2 tox – viability counter-screen for ATXN expression inhibitors. S2 cells (HEK-293 line with an ATXN2-luciferase reporter) viability, CellTiter-Fluor protease fluorescence, 24 h. Potency, µM (doses to about 56.7 µM), most hits filed as cytotoxic. hit rate 0.49% among 400,000. AID 651635; note: nearly all actives have a fitted effect of over 40% in size
A549 tox – counter-screen for Nrf2 inhibitors: cytotoxicity in A549 cells; hit rate 0.16% among 390,000; Potency, µM (highest dose often 46 µM), inactives show top-dose activity change, negative = cytotoxicity, actives largely listed as inhibitors; A549 ARE-Fluc cells, CellTiter-Fluor viability, 18-24 h; AID 504648; note: % is set by controls: 0 for no effect and ±100 for the full control effect
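A549 ARE-Fluc cells in 5% FBS OPTI-MEM, 5000 cells/well, rested 2 h then exposed to compounds in concentration-response for 18-24 h at 37 °C. Viability by CellTiter-Fluor fluorescence (Ex 405/Em 525) after 30 min; luciferase luminescence (BugLite, 15 min, RT) read afterwards.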
TGFb inhibitor – TGF-b pathway inhibition; HepG2 CAGA-GFP TGF-b/SMAD3 reporter, GFP fluorescence, 18 h; TGF-beta stimulated, 500 pg/mL final; hit rate 1.2% among 410,000; Potency, µM (doses to about 46.1 µM), without a hit: top-dose activity, negative = inhibition, actives largely listed as inhibitors; note: % is set by controls: 0 for no effect and ±100 for the full control effect; nearly all actives have a fitted effect of over 65% in size
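Smad-responsive CAGA-GFP expression was quantified in HEPG2 cells exposed to compounds and 500 pg/mL final TGF-beta for 18 h at 37 degrees C; unstimulated wells defined full inhibition.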
ATXN2 expr inh – reduces ATXN2 reporter expression in HEK-293 cells; Potency, µM (series often up to 57 µM), for inactives: top-dose activity change, negative = inhibition, usual class: inhibitors; HEK-293 ATXN2-luciferase reporter, luminescence, 24 h; AID 1745845; hit rate 0.72% among 360,000; note: % is set by controls: 0 for no effect and ±100 for the full control effect; nearly all actives have a fitted effect of over 55% in size
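qHTS (up to 57 uM final) was run with 24 h compound exposure of reporter cells at 37 °C. Each well was multiplexed: SteadyGlo luminescence measured ATXN2-luciferase expression after a fluorogenic Gly-Phe-AFC viability readout (25 uM final).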
Nrf2 block – inhibitors of Nrf2 signaling. hit rate 2.1% among 360,000. AID 504444. Potency, µM (highest dose often 46 µM), inactives show at the highest dose activity change, negative = inhibition, actives largely listed as inhibitors. A549 ARE-Fluc reporter, luciferase luminescence, 18-24 h; note: % is set by controls: 0 for no effect and ±100 for the full control effect; nearly all actives have a fitted effect of over 60% in size
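Nrf2 activity is the BugLite luminescence, read 15 min after reagent at room temperature, following CellTiter-Fluor cytotoxicity readout (30 min, 37C). Compound titrations were applied for 18-24 h to 5000 A549 ARE_Fluc cells/well in 5% FBS OPTI-MEM.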
HepG2 tox – kills HepG2 cells in TGF-b inhibitor counter-screen; HepG2 CAGA-GFP viability, ATP luminescence, 18 h; Potency, µM (titrated, usually from 46.1 µM), without a hit: top-dose activity change, negative = cytotoxicity, most hits filed as cytotoxic; hit rate 0.76% among 410,000; AID 588856
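HepG2 CAGA-GFP cells (1000/well, DMEM with 1% FBS) received compound, then TGF-beta at 500 pg/mL final, and were incubated 18 hours at 37 degrees C. Viability was read by CellTiter-Glo luminescence. Media-only wells were set as complete cell-killing and DMSO as no toxicity.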
Active calls of the source: *; i = inactive; ? = inconclusive; . = no result shown; ! = not confirmed by another sample. Shown are actives, neighbours in structure and some others; about 3.8% of the full set was active somewhere. Calls come from the whole dose curve; as a rule, active = well fitted curve in the direction sought with a large enough effect; inconclusive = small, poorly fitted or top-dose-only effect, or another doubt; inactive = no such curve, though single readings can be large; an effect the other way counts as inactive or inconclusive. Potency is the fitted concentration of half-maximal effect.

SMILES	S2 tox	A549 tox	TGFb inhibitor	ATXN2 expr inh	Nrf2 block	HepG2 tox
CC(OC(=O)c1ccc2c(c1)OCCO2)C(=O)NC1CCCCC1C (stereo not given)	i	-16.3%	2.1%	-10.0%	18.4µM*	-3.8%
COc1ccc(NS(=O)(=O)c2ccc(NC(=O)c3ccc(Br)cc3)cc2)nn1	i	-4.4%	-15.1%	.	20.6µM*	1.1%
Cc1cc(C(=O)Nc2nc(-c3ccccn3)cs2)ccc1[N+](=O)[O-]	?	?	?	?	?	-26.0%
Cc1ccc(S(=O)(=O)Nc2nc3ccccc3nc2NCc2ccco2)cc1C	i	-4.6%	?	-9.1%	20.6µM*	-5.3%
N#CC(c1ccc(F)cc1)c1ccc(C(=O)c2ccc(F)cc2)cc1 (stereo not given)	i	-10.5%	-17.6%	-15.7%	14.6µM*	-9.1%
COc1ccc(C(=O)N/N=C/c2cccc3cccnc23)cc1	i	-14.5%	?	22.4µM*	?	-6.8%
OCCN1CCN(C2Cc3cc(Cl)ccc3Sc3ccc(Cl)cc32)CC1 (stereo not drawn) (tested in a mixture with another compound)	?	-2.8%	?	?	20.3%	10µM*
O=[N+]([O-])c1ccc(N=Nc2ccc(O)cc2O)cc1	?	?	?	?	?	-33.8%
CCc1ccc(CNc2ccc3c(c2)ncn3CC)cc1	i	-5.3%	5.0%	60.3%	?	1.9%
COc1ccc2[nH]c3c(c2c1)CCN1C(=O)C(CC(=O)NCC24CC5CC(CC(C5)C2)C4)C[C@H](C(=O)N2CCCCC2)[C@@]31C (stereo not given in full)	i	?	?	8.7%	?	-0.1%
CCc1ccc(OCC(=O)NC(=S)Nc2ccc(C(=O)O)cc2)cc1	i	1.8%	-9.6%	5.6%	0.4%	-1.4%
O=C(Nc1ccc(NC(=O)c2sc3ccccc3c2Cl)cc1Cl)c1ccco1	i	-6.7%	-31.7%	-32.5%	?	-26.3%
O=C(O)Cn1cc(/C=C/[N+](=O)[O-])c2ccccc21	?	-22.9%	-21.9%	-27.2%	-11.1%	10.8%
Cc1cccc2nc(-c3ccco3)c(Nc3ccccc3)n12	i	0.4%	-14.9%	.	?	-10.4%
C=CC[n+]1c(/C=C/c2ccc(OC(C)=O)c(OC)c2)ccc2ccccc21	15.8µM*	?	-4.7%	.	?	-56.5%
CC(C)c1ccc(C2C3=C(CC(C)(C)CC3=O)NC3=C2C(=O)c2ccccc23)cc1 (stereo not given)	14.1µM*	16.4µM*	?	?	23.1µM*	-10.1%
COc1cccc(-c2ccc(O)c(CNCc3cccc(OC)c3OC)c2)n1	i	.	.	.	.	.
O=c1c2cc(F)ccc2sn1-c1ccc(F)cc1	.	4.3%	15.8µM*	?	-6.5%	-55.6%
O=C(Nc1ccncc1)Nc1cccc(C(F)(F)F)c1	i	0.4%	-14.1%	-20.1%	?	-23.1%
COc1ccc(-c2cnc(N)nc2-c2ccc(OCc3ccccc3)cc2O)cc1	i	?	12.6µM*	-7.0%	?	-29.4%
Cc1ccccc1SCC(=O)OCC(=O)NCc1ccccc1	i	-5.4%	0.0%	9.1%	0.8%	-4.1%
Cc1ccccc1NC(=O)CSc1nc2ccc(NC(=O)COc3ccccc3F)cc2s1	?	-5.9%	?	17.8µM*	?	-26.1%
C/C(=N\Nc1ccc(S(=O)(=O)Nc2ccc(Cl)cc2)cc1[N+](=O)[O-])c1ccc(N2CCOCC2)cc1	?	-19.7%	26.4%	-20.5%	-10.7%	11.9%
C=CCn1c(SCc2csc(C)n2)nc2sc3c(c2c1=O)CCCC3	i	-13.7%	-2.7%	15.1%	25.9µM*	-15.7%
O=C(CN1CCOCC1)Nc1ncc(Cc2ccccc2Cl)s1	?	-8.1%	2.2%	6.2%	7.2%	1.0%
SMILES	S2 tox	A549 tox	TGFb inhibitor	ATXN2 expr inh	Nrf2 block	HepG2 tox
O=C(O)c1cccc(N/N=C/c2cccs2)c1	?	5.7%	5.6%	10µM*	?	3.4%
O=C(CN(c1cccc(C(F)(F)F)c1)S(=O)(=O)c1ccc(Cl)c([N+](=O)[O-])c1)NCc1ccc(F)cc1	31.6µM*	-14.0%	?	?	-22.8%	-47.2%
CN(c1ccccc1)S(=O)(=O)c1cccc(NC(=O)CCNC(=O)c2ccc([N+](=O)[O-])cc2)c1	i	-1.2%	0.5%	-34.7%	?	-35.1%
Cc1cc2oc(=O)c(CC(=O)NCCc3ccccc3F)c(C)c2c2occ(C(C)(C)C)c12	.	-0.1%	?	.	2.3%	-15.5%
Cc1ccc(NC(=S)NNc2ncc(C(F)(F)F)cc2Cl)cc1	i	-5.4%	?	16.8µM*	23.1µM*	-40.5%
CCCCCCCCCCCCCCCC[n+]1ccc(/C=N/O)cc1	?	-20.3%	?	?	16.4µM*	-112.6%
CCN(CC)c1ncnc2c1cnn2Cc1ccc(Cl)cc1	.	2.2%	-15.2%	-9.6%	-19.2%	6.2%
Cc1cc(C)c(NS(=O)(=O)c2ccc3c(c2)CC(C)N3C(=O)C2CCC2)c(C)c1 (stereo not given)	?	-4.7%	?	?	20.6µM*	2.3%
CCOc1ccc(-c2cc(C(=O)NCc3ccccc3Cl)c3ccccc3n2)cc1	i	-3.1%	-12.7%	13.3%	.	-1.2%
Cc1ccccc1C(C(=O)NC1CCCCC1)N(C(=O)Cn1ccnc1C)c1cccc(F)c1 (stereo not given)	.	.	.	18.6%	.	.
NC(=O)SCC(=O)Nc1ccc(Cl)c(Cl)c1	i	9.9%	12.6µM*	?	?	-61.2%
COc1cccc2nc(-c3cccs3)nc(NN3C(=O)C=C(C)C3=O)c12	.	?	.	6.11µM*	?	.
O=C(CN1CCN(S(=O)(=O)c2ccc(Br)cc2)CC1)N/N=C/c1ccccc1C(=O)O	i	1.4%	?	.	-7.8%	-5.1%
COc1cccc(/C=c2/[nH]c(=O)/c(=C\c3cccc(OC)c3OC)[nH]c2=O)c1OC	.	.	6.8%	.	.	-3.3%
CCC(=O)NC(=S)NNC(=O)c1ccc(OC)cc1	i	-4.9%	-18.0%	?	?	1.6%
Cc1ccccc1Cn1nnc2c1C(=O)c1ccccc1C2=O	i	-2.9%	3.55µM*	-16.6%	?	-88.3%

Source: PubChem
